Results as given in PubChem BioAssay (NCATS).
Results filed as inconclusive are left out. Where a call stands in place of a potency, no number is given. Active and inactive are the calls of the source. The call rests on the fitted dose curve; in most records, active means well fitted cell-killing curve with a large enough effect; inconclusive means small, poorly fitted or top-dose-only effect; inactive means flat fitted curve, though single readings scatter.

assay: Quantitative highthroughput screen to assess conditional lethalithy of P12 Ichikawa cells grown in RPMI1640 with dialyzed fetal bovine serum (RPMI+ds) (AID 1963880); settings: ATP luminescence, 48 h; Potency: P12-Ichikawa viability; series mostly up to 45.8 µM; further: nearly all actives have a fitted effect of over 35% in size
Source text: Assay Provider: Jason Cantor Ph.D.
Department of Biochemistry
University of Wisconsin-Madison, Madison, WI, USA
Chemical screening studies have identified drug sensitivities across hundreds of cancer cell lines but most putative therapeutics fail to translate. Discovery and development of drug candidates in models that more accurately reflect nutrient levels in human blood is a major challenge. Here we performed high-throughput screens in conventional versus Human Plasma-Like Medium (HPLM) to identify compounds that were "missed" when screening using the artificial culture condition. Sets of conditional anticancer compounds spanned phases of clinical development and included non-oncology drugs were assessed. […] We also traced conditional phenotypes for several chemotherapeutics to availability of HPLM-specific metabolites and confirmed others for compounds whose reported targets are encoded by nonessential genes. Our findings establish generalizable strategies for exploiting conditional lethality in HPLM to reveal therapeutic candidates and mechanisms of action in cancer cells.
Described herein are the results of each viability screens against three cell lines: NOMO1 (an acute myeloid leukemia cell line); P12-Ichikawa (a T-cell acute lymphoblastic leukemia); and SEM (a B-cell ALL). Each assay was screened using 3 different cell culture media: homemade human plasma-Like medium with 10% dialyzed fetal bovine serum (HPLM+ds); RPMI1640 with 10% untreated FBS and 5mM glucose (RPMI+s); and RPMI1640 with 10% dialyzed fetal bovine serum and 5 mM glucose (RPMI+ds).
PROTOCOL TABLE (as described by Inglese J, Shamu CE and Guy RK. 2007)
SEQUENCE No. (e.g., 1, 2, 3, etc.); […] (e.g., Cells, Incubation, Reagent, etc.); VALUE and DESCRIPTION.
1; Cells; 5 uL; white, solid bottom 1536-well Greiner assay plate.
2; Compounds; 23 nL; Kalypsis pin tool (Wako USA) equipped with a 1536-well pin head to transfer to the assay plates.
3; Incubation; 48 hours; 37C incubation.
4; Reagent; 3 uL; CellTiter Glo (Promega).
5; Incubation; 5 min, room temperature
6; Detection; Luminescence, Viewlux PerkinElmer.
NOTES (numbers refer to Sequence numbers above)
1. Briefly, 5 ul of cell reagent was dispensed using a Multidrop Combi Dispenser. The NOMO1 and SEM cells were plated at 500 cells/well and the P12-Ichikawa line at 1000 cells/well.
2. After seeding the cells, 23 nL of MIPE 4.1 library compounds (in DMSO) were added to each plate using a Kalypsys 1536 Pintool dispenser. Bortezomib at final concentration of […] and DMSO were added to each plate as positive and negative controls respectively. For each screen, MIPE 4.1 compounds were added over an eleven-point concentration range […] in 3-fold dilutions.
3. Each plate was covered with a stainless steel gasketed lid to prevent evaporation and incubated for 48 hour at 37C, 95% relative humidity, and 5% CO2.
4-5. Three microliter CellTilter-GloTM luminescent substrate mix (Promega) reagent was added to the assay plate and incubated at room temperature for 5 min.
6. The luminescence signal was measured using a ViewLux (PerkinElmer) multiplate reader with a 2 second exposure time per plate. Data for each compound were normalized as percent viability such that measurements for DMSO and the empty well controls in each plate were defined as 100% and 0%, respectively.
Potency means the concentration at half of the fitted maximal effect.

SMILES | Potency
Clc1ccc(C(c2ccccc2Cl)C(Cl)Cl)cc1 (stereo not given) | inactive
CCN(CCO)CCCOc1ccc2c(Nc3cc(CC(=O)Nc4cccc(F)c4)[nH]n3)ncnc2c1 | 0.187 µM (active)
Cc1c(OCC(F)(F)F)ccnc1CS(=O)c1nc2ccccc2[nH]1 (stereo not given) | inactive
NC(=O)c1cccc(-c2cc(Nc3ccc(OC(F)(F)F)cc3)ncn2)c1 | inactive
CCc1ccc(OCc2ccccc2C(=O)Nc2ccc3nc(C)cc(N)c3c2)cc1 | 14.8 µM (active)
NC(=O)c1cnc(N[C@@H]2CCCC[C@@H]2N)nc1Nc1cccc(-n2nccn2)c1 | inactive
O=c1c(-c2ccc(O)cc2)coc2cc(OC3O[C@H](CO)[C@H](O)[C@H](O)[C@H]3O)cc(O)c12 (stereo not given in full) | inactive
O=C(Nc1ncc(-c2cc(C(F)F)nn2-c2c(Cl)cccc2Cl)s1)C1CC1 | 1.18 µM (active)
CN(C)c1ccc(C(=C2C=CC(=[N+](C)C)C=C2)c2ccc(N(C)C)cc2)cc1 | 0.132 µM (active)
O=C(NCc1ccncc1)C12C[C@H]3C[C@@H](C1)CC(c1ccc(Cl)cc1)(C3)C2 | 20.9 µM (active)
CCN(CCO)CCCC(C)Nc1ccnc2cc(Cl)ccc12 (stereo not given) | 2.64 µM (active)
Clc1ccc2c(c1)C(N1CCNCC1)=Nc1ccccc1O2 | inactive
COc1cccc(-c2cc(=O)c3ccccc3o2)c1N | inactive
Fc1ccc(Cl)cc1-c1nc(Nc2ccncc2)c2nccnc2n1 | inactive
CC(C)C(=O)Oc1ccc(CO)cc1[C@H](CCN(C(C)C)C(C)C)c1ccccc1 | inactive
NC1CCC(N[C@@H]2C[C@H]2c2ccccc2)CC1 (stereo not given in full) | inactive
CC[C@]1(O)C[C@@H]2CN(CCc3c([nH]c4ccccc34)[C@@](C(=O)OC)(c3cc4c(cc3OC)N(C=O)[C@@H]3C45CCN4CC=C[C@](CC)([C@H]45)[C@@H](OC(C)=O)[C@]3(O)C(=O)OC)C2)C1 (stereo not given in full) | inactive
Cc1nc(-c2ccc(OCC(C)C)c(C#N)c2)sc1C(=O)O | inactive
O=C(CCCCCCC(=O)Nc1ccc([C@H]2O[C@@H](CSc3nc(-c4ccccc4)c(-c4ccccc4)o3)C[C@@H](c3ccc(CO)cc3)O2)cc1)NO | 3.32 µM (active)
Nc1nccc(-c2ccc3noc(-c4ccc(Cl)cc4)c3c2)n1 | inactive

SMILES | Potency
Nc1cc(C(Cl)=C(Cl)Cl)c(S(N)(=O)=O)cc1S(N)(=O)=O | 5.26 µM (active)
COc1ncc(-c2ccc3nccc(-c4ccnnc4)c3c2)cc1NS(=O)(=O)c1ccc(F)cc1F | 2.09 µM (active)
COC[C@@H](c1ccc(C(F)(F)F)cc1)N1CCN(C2(C)CCN(C(=O)c3c(C)ncnc3C)CC2)C[C@H]1C | inactive
c1ccc(CNc2nc(N3CCOc4ccccc43)nc3c2CCCC3)cc1 | inactive
O=C(CCCCCCC(=O)Nc1cccnc1)NO | 7.43 µM (active)
CS[C@H]1SC[C@@H]2C(=O)N(C)[C@H](C(C)C)C(=O)OC[C@H](NC(=O)c3cnc4ccccc4n3)C(=O)N[C@H](C)C(=O)N(C)[C@@H]1C(=O)N(C)[C@H](C(C)C)C(=O)OC[C@H](NC(=O)c1cnc3ccccc3n1)C(=O)N[C@H](C)C(=O)N2C | 0.0105 µM (active)
CC(=NNC(=S)N1CCC1)c1ccccn1 | 0.0066 µM (active)
CC(C)C[C@H](NC(=O)[C@@H](NC(=O)c1cccc(-c2ccccc2)n1)[C@@H](C)O)B(O)O | 0.059 µM (active)
COc1ccc(Nc2nccc(NCCO)n2)cc1 | inactive
CN(C)c1ccc(-c2nc3ncc(Cl)c(N4CCN(CC(=O)Nc5nccs5)CC4)c3[nH]2)cc1 | inactive
COc1c(Cl)cc2c([nH]c3cnccc32)c1NC(=O)c1cccnc1C | inactive
Nc1ccc(S(=O)(=O)Nc2ncccn2)cc1 | inactive
CC(=O)c1cnc2ccc(-c3cc(Cl)c(O)c(Cl)c3)nc2c1NC1CCC(CN(C)C)CC1 (stereo not given) | 0.132 µM (active)
COc1ccc2cc([S+]([O-])Cc3ncc(C)c(OC)c3C)nc2c1 | inactive
CCN1CCCC1CNC(=O)c1cc(S(=O)(=O)CC)c(N)cc1OC (stereo not given) | inactive
NC(=O)c1ccc2nc(-c3ccc(Oc4ccc(Cl)cc4)cc3)[nH]c2c1 | inactive
COc1ccc(CCN2CCN(CCCc3ccccc3)CC2)cc1OC | inactive
CC(=O)O[C@]1(C(C)=O)CC[C@H]2[C@@H]3C=C(C)C4=CC(=O)CC[C@]4(C)[C@@H]3CC[C@@]21C | inactive
Cc1cc(Nc2ncc3c(n2)N(C)C(=O)N(c2cc(NC(=O)c4cccc(C(F)(F)F)c4)ccc2C)C3)n(C)n1 | 11.8 µM (active)
COc1ccc([C@@H]2CNC(=O)C2)cc1OC1CCCC1 | inactive
